Inconclusive results are not listed. Entries that show only a call come without a potency. Active and inactive are the calls of the source. Calls come from the whole dose curve; as a rule, active = well fitted inhibition curve with a large enough effect in the signal ratio in the repeat runs (not every such curve was filed as active); inconclusive = weak or mixed curves; inactive = flat fitted curve, though single readings scatter; the % refers to the signal ratio.
Each compound was assayed against Progesterone receptor (Homo sapiens) (UniProt P06401) (assay: qHTS assay to identify small molecule antagonists of the progesterone receptor (PR) signaling pathway (AID 1346795)). Details: PR-UAS-bla HEK293T, beta-lactamase FRET ratio, 16 h; series mostly up to 92.4 µM.
Sequence of Progesterone receptor (Homo sapiens) (P06401 whole entry, looked up): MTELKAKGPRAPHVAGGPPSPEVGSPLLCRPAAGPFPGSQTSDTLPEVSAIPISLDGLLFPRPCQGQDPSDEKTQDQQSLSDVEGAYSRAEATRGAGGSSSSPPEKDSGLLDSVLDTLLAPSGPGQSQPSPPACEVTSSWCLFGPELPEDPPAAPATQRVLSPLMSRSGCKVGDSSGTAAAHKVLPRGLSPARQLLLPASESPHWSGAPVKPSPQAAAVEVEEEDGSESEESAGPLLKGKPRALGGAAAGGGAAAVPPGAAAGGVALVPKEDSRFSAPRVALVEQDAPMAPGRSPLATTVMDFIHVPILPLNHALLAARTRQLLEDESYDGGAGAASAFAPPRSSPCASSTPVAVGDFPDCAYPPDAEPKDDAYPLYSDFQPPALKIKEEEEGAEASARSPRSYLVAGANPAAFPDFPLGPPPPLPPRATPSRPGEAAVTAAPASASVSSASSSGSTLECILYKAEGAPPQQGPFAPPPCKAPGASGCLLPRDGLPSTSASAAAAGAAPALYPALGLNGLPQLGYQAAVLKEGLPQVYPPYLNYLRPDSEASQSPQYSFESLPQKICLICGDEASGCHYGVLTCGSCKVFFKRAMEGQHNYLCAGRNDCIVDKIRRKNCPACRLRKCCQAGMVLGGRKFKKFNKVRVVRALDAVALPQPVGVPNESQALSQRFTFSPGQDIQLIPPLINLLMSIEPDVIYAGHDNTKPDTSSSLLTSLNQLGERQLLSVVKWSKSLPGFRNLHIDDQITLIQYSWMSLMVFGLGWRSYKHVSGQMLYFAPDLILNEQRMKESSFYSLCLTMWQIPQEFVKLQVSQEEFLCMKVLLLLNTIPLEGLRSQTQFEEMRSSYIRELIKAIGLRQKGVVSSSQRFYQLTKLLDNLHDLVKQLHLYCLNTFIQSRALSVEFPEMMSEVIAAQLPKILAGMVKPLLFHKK
Source text: National Center for Advancing Translational Sciences [NCATS]
NIH Chemical Genomics Center [NCGC]
U.S. Environmental Protection Agency [EPA]
National Institutes of Environmental Health Sciences [NIEHS]
National Toxicology Program [NTP]
U.S. Food and Drug Administration [FDA]
Progesterone receptor (PR), a nuclear hormone receptor, plays an important role in development, metabolic homeostasis and reproduction. […] Endocrine disrupting chemicals (EDCs) and their interactions with steroid hormone receptors like PR causes disruption of normal endocrine function. To identify the compounds that inhibit PR signaling, a PR-UAS-bla GripTite cell line i.e. PR-UAS-bla HEK293T (Invitrogen, Carlsbad, CA, USA) containing a beta-lactamase reporter gene under the control of an Upstream Activator Sequence (UAS) was used to screen Tox21 10K compound library.
Tox21 Assay Protocol Summary:
PR-UAS-bla HEK293T cells were dispensed at 3,000 cells/4 uL of assay medium containing 2% charcoal stripped FBS per well into black wall/clear-bottom 1536-well plates using a Multidrop Combi (ThermoFisher Scientific, Waltham, MA) dispenser. After the assay plates were incubated at a 37C and 5% CO2 for 6 hr, 23 nL of compounds dissolved in DMSO, positive controls or DMSO only was transferred to the assay plate by a Pintool station (Kalypsys, San Diego, CA), followed by addition of 1 uL (1nM as final concentration) of Promegestone (R5020) in assay medium using a BioRAPTR FRD (Flying Reagent Dispenser, Aurora Discovery, San Diego, CA). The plates were incubated at 37C and 5% CO2 for 16 hr. Then 1 uL of LiveBLAzer B/G FRET substrate was added using a FRD. After the plates were incubated at room temperature for 2 hours, fluorescence intensity was measured by an Envision plate reader (PerkinElmer, Shelton, CT).
Potency is the fitted concentration of half-maximal effect.

**Q.** Which Potency does the source give for `SCCc1cnccn1` here?
**A.** Its Potency is 43.3 µM (active).

**Q.** Which Potency does the source give for `CC(C)CC(O)CC(C)C` here?
**A.** The Potency was “inactive”.

**Q.** For `O=C1c2ccccc2C(=O)c2c(O)ccc(O)c21`, which Potency is on record?
**A.** The Potency was “inactive”.

**Q.** With `CC(C)(C)NCC(O)COc1cccc2c1C[C@H](O)[C@H](O)C2` (stereo not given in full) as the compound, how does the Potency read?
**A.** The Potency was “inactive”.

**Q.** With `CC(C)c1ccc(C#N)cc1` as the compound, how does the Potency read?
**A.** Its Potency is “inactive”.

**Q.** For `CC[C@@H](CO)NCCN[C@@H](CC)CO`, which Potency is on record?
**A.** The Potency was “inactive”.

**Q.** How did the Potency turn out when `CC(C)(C)CCCCCCOC(=O)c1ccccc1C(=O)OCCCCCCC(C)(C)C` was run?
**A.** The Potency was “inactive”.

**Q.** For `CCCCCCCCCCCCCCCC(=O)OCC`, which Potency is on record?
**A.** The Potency was “inactive”.

**Q.** Which Potency does the source give for `O=C(NC(Cc1cc(=O)[nH]c2ccccc12)C(=O)O)c1ccc(Cl)cc1` (stereo not given) here?
**A.** Its Potency is “inactive”.

**Q.** How did the Potency turn out when `COC(CC(C)CCCC(C)(C)O)OC` (stereo not given) was run?
**A.** The Potency was “inactive”.

**Q.** For `BrC(Br)C(Br)Br`, which Potency is on record?
**A.** Its Potency is “inactive”.

**Q.** Which Potency does the source give for `CCCCCCCCCCCCCCCCCC(=O)OCC(CC)CCCC` (stereo not given) here?
**A.** The Potency was “inactive”.

**Q.** How did the Potency turn out when `CCCOC(=O)c1c(Cl)c(Cl)c(Cl)c(Cl)c1C(=O)OCCC` was run?
**A.** Its Potency is 17.2 µM (active).

**Q.** Which Potency does the source give for `CC(C)C1CCC(C(=O)N[C@H](Cc2ccccc2)C(=O)O)CC1` (stereo not given in full) here?
**A.** The Potency was “inactive”.

**Q.** `CCCCCCOC(=O)CCCCC` was tested. Which Potency did it give?
**A.** The Potency was “inactive”.

**Q.** `CC[C@H]1OC(=O)[C@H](C)[C@@H](O[C@H]2C[C@@](C)(OC)[C@@H](O)[C@H](C)O2)[C@H](C)[C@@H](O[C@@H]2O[C@H](C)C[C@H](N(C)C)[C@H]2O)[C@](C)(O)C[C@@H](C)CN(C)[C@H](C)[C@@H](O)[C@]1(C)O` was tested. Which Potency did it give?
**A.** The Potency was “inactive”.

**Q.** Which Potency does the source give for `C[C@H](CS)C(=O)N1CCC[C@H]1C(=O)O` here?
**A.** The Potency was “inactive”.

**Q.** How did the Potency turn out when `CC(=O)c1ccc[nH]1` was run?
**A.** The Potency was “inactive”.

**Q.** For `O=C(O)CCS`, which Potency is on record?
**A.** The Potency was “inactive”.

**Q.** With `COc1ccc(C(=O)NCc2ccc(OCCN(C)C)cc2)cc1OC` as the compound, how does the Potency read?
**A.** The Potency was “inactive”.

**Q.** How did the Potency turn out when `CC(=O)Oc1cccc(O)c1` was run?
**A.** Its Potency is “inactive”.

**Q.** For `CCCc1nc2c(C)cc(-c3nc4ccccc4n3C)cc2n1Cc1ccc(-c2ccccc2C(=O)O)cc1`, which Potency is on record?
**A.** The Potency was “inactive”.

**Q.** Which Potency does the source give for `CCCCCCCCCCCC(=O)OCC(O)CO` (stereo not given) here?
**A.** Its Potency is “inactive”.

**Q.** With `COC(C)(C)OC` as the compound, how does the Potency read?
**A.** Its Potency is “inactive”.

**Q.** `N[C@@H](Cc1cc(I)c(O)c(I)c1)C(=O)O` was tested. Which Potency did it give?
**A.** The Potency was “inactive”.

**Q.** How did the Potency turn out when `CCCCCCCC(=O)OCCCCCC` was run?
**A.** Its Potency is “inactive”.

**Q.** `O=C(CCS)OCC(COC(=O)CCS)(COC(=O)CCS)COC(=O)CCS` was tested. Which Potency did it give?
**A.** The Potency was “inactive”.

**Q.** For `CC(C)N(C)C`, which Potency is on record?
**A.** Its Potency is “inactive”.

**Q.** For `CC(C)(C(=O)c1cccnc1)c1cccnc1`, which Potency is on record?
**A.** The Potency was “inactive”.

**Q.** For `Cc1oc(=O)oc1COC(=O)[C@@H]1N2C(=O)[C@@H](NC(=O)[C@H](N)c3ccccc3)[C@H]2SC1(C)C`, which Potency is on record?
**A.** Its Potency is “inactive”.

**Q.** `CC1=CC[C@@]23C[C@@H]1C(C)(C)[C@@H]2CC[C@H]3C` was tested. Which Potency did it give?
**A.** The Potency was “inactive”.

**Q.** With `CO[C@@H]1[C@@H](OC)[C@H](C)[C@@](O)(CC(=O)O)O[C@H]1[C@H](C)[C@H]1O[C@@]2(CC[C@@](C)([C@H]3CC[C@@](C)([C@@H]4O[C@@H]([C@H]5O[C@](C)(O)[C@H](C)C[C@@H]5C)C[C@@H]4OC4C[C@H](OC)[C@@H](OC)[C@H](C)O4)O3)O2)C[C@H](O)[C@H]1C` (stereo not given in full) as the compound, how does the Potency read?
**A.** Its Potency is 10.6 µM (active).

**Q.** For `CCN(Cc1cccc(S(=O)(=O)O)c1)c1ccc(C(=C2C=CC(=[N+](CC)Cc3cccc(S(=O)(=O)O)c3)C=C2)c2ccc(O)cc2S(=O)(=O)[O-])cc1`, which Potency is on record?
**A.** The Potency was “inactive”.

**Q.** Which Potency does the source give for `CC(=O)OC(C)C[N+](C)(C)C` (stereo not given) here?
**A.** Its Potency is “inactive”.

**Q.** Which Potency does the source give for `CC(C)N=C=NC(C)C` here?
**A.** Its Potency is “inactive”.

**Q.** Which Potency does the source give for `O=[N+]([O-])C1(Br)COCOC1` here?
**A.** Its Potency is “inactive”.

**Q.** How did the Potency turn out when `COc1cc(C(C)=O)ccc1OCCCN1CCC(c2noc3cc(F)ccc23)CC1` was run?
**A.** The Potency was “inactive”.

**Q.** How did the Potency turn out when `NC(=O)c1ccccc1[N+](=O)[O-]` was run?
**A.** Its Potency is “inactive”.

**Q.** `CCN(CC)CCOC(=O)C(c1ccccc1)c1ccccc1` was tested. Which Potency did it give?
**A.** The Potency was “inactive”.

**Q.** How did the Potency turn out when `O=C(O)CCC(=O)OC[C@@H](NC(=O)C(Cl)Cl)[C@H](O)c1ccc([N+](=O)[O-])cc1` was run?
**A.** Its Potency is “inactive”.

Source: PubChem BioAssay (Tox21)
